Bioassay records (PubChem BioAssay)
KB-V1 cytotox: qHTS assay for MDR1-selective chemotherapeutics: Primary screen using the drug-selected MDR subline cells KB-V1 | KB-V1 MDR cells viability, CellTiter-Glo, 72 h | Potency, µM (series often up to 46.1 µM), actives largely listed as cytotoxic | hit rate 3.4% among 400,000 | AID 1347076, 2019; also: potency is read from the fitted curve at half-maximal effect; % is scaled to controls: 0 for no effect and ±100 for the full control effect; nearly all actives have a fitted effect of over 60% in size
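Cytotoxicity toward P-gp-expressing KB-V1 cells was determined as loss of CellTiter-Glo luminescence after 72 h at 37 degrees C. Compounds were tested in quantitative HTS format across a concentration range, with curves fitted to normalized data.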
D3 ag: qHTS of D3 Dopamine Receptor Agonist: qHTS | D(3) dopamine receptor (Homo sapiens), P35462 | D3R DiscoveRx beta-arrestin cells, luminescence, 90 min | max activation, % | hit rate 0.58% among 410,000 | AID 652048, 2013; in the data active = max activation above about 30%; also: 0% is about no effect
Target sequence (P35462 whole entry, looked up): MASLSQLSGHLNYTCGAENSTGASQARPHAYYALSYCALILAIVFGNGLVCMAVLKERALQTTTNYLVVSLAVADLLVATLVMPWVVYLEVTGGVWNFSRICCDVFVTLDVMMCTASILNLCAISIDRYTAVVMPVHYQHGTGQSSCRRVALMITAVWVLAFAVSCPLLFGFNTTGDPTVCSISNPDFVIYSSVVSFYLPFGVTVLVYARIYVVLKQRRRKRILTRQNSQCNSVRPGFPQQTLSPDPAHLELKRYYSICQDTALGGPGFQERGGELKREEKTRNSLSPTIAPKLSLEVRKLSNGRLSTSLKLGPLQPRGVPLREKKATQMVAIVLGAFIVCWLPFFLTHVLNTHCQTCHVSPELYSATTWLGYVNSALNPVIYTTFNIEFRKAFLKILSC
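Agonist-mode cell screen: cells plated at 1500/well and incubated overnight at 37 °C, then exposed to library compounds for 90 min at 37 °C. Detection reagent was added for 30–60 min at room temperature, and luminescence was read.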
MCF10A rerep: A quantitative high throughput screen for small molecules that induce DNA re-replication in MCF 10a normal breast cells | MCF 10A DNA re-replication, Hoechst nuclear intensity, 48 h | Potency, µM (titrated, usually from 46.1 µM), without a hit: top-dose activity, positive = re-replication, hits mostly activators | hit rate 2.9% among 350,000; also: potency is read from the fitted curve at half-maximal effect; % of control where 0% means no effect; nearly all actives have a fitted effect of over 50% in size
DRD3 antagonist: qHTS of D3 Dopamine Receptor Antagonist: qHTS | D(3) dopamine receptor (Homo sapiens), P35462 | D3R cells, DiscoveRx beta-arrestin luminescence, antagonist mode; stronger effect = lower value | max response, negative = inhibition, % | hit rate 2.5% among 360,000; in the data active = max response below about -50%; inconclusive = no clear call, values can overlap the other calls; also: % is scaled to controls: 0 for no effect and ±100 for the full control effect
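Cells plated overnight at 1500 cells/well, then exposed to library compounds with dopamine controls for 90 minutes at 37 degrees C. DiscoveRx reagent added for 30–60 minutes at room temperature; luminescence read, quantitative HTS format.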
KB-3-1 tox: qHTS assay for MDR1-selective chemotherapeutics: Primary screen using the parental adenocarcinoma cell KB-3-1 | KB-3-1 viability, CellTiter-Glo ATP luminescence, 72 h | Potency, µM (top dose mostly 46.1 µM), usual class: cytotoxic | AID 1347075, 2019 | hit rate 1.4% among 400,000; also: potency is read from the fitted curve at half-maximal effect; % is scaled to controls: 0 for no effect and ±100 for the full control effect; nearly all actives have a fitted effect of over 60% in size
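72 h, 37 °C compound treatment of KB-3-1 parental cells; CellTiter-Glo added, 10 min, luminescence read. Data corrected against DMSO-only plates and normalized before curve fitting.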
SW480 rereplic: A quantitative high throughput screen for small molecules that induce DNA re-replication in SW480 colon adenocarcinoma cells. SW480 DNA re-replication, Hoechst DNA content imaging, 48 h. Potency, µM (series often up to 46.1 µM), without a hit: at the top dose re-replication activation, most hits filed as activators. hit rate 1.8% among 340,000. AID 624297, 2012; also: potency is read from the fitted curve at half-maximal effect; % of control where 0% means no effect; nearly all actives have a fitted effect of over 55% in size
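250 cells/well; 23 nL cpd via pin tool; 48 hr, 37 C, 5% CO2; Hoechst 40 min; imager read of total nuclear intensity, ex 405/em 500-530 nm.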
The depositor's hits bear a star; i = inactive; ? = inconclusive; · = no result shown; [ ] = dose if it differs, or a comment. Compounds with a hit are over-represented: about 8.9% of the library has one in this group of screens. Unless noted, calls follow the shape of the dose curve; as a rule, active = well fitted curve in the direction sought with a large enough effect; inconclusive = small, poorly fitted or top-dose-only effect, or another doubt; inactive = no such curve, though single readings can be large; an effect the other way counts as inactive or inconclusive.

SMILES	KB-V1 cytotox	D3 ag	MCF10A rerep	DRD3 antagonist	KB-3-1 tox	SW480 rereplic
COc1ccc(NC(=O)NCCCN2CCc3ccccc3C2)cc1	i	-12	5%	-108*	i	-4%
CCC1CCC(N2CCN(c3ccc(F)cc3)CC2)CC1 (stereo not drawn)	i	-22	?	-25	i	-1%
COc1ccccc1CNC(=O)c1cc(C2CC2)nc2c1cnn2C(C)C	2.9µM*	2	?	-28	i	9%
COc1ccc(C2=Nn3c(nnc3-c3ccccc3F)SC2)cc1OC1CCOC1 (stereo not drawn)	21µM*	·	?	·	2.1µM*	10µM*
CC(=O)O[C@]1(C(C)=O)CCC2C3C=C(C)C4=CC(=O)CC[C@]4(C)C3CC[C@@]21C (stereo partly drawn)	i	-7	5%	-16	i	40%
COc1ccc(Cc2nc3ccc(C(=O)N4C[C@@H](C)O[C@@H](C)C4)cc3o2)cc1OC	i	4	-3%	0	?	1%
CC1(C)CC(N2CCN(Cc3ccccc3)CC2)=CC(=[N+]2CCCCC2)C1	i	-23	-31%	-16	1.5µM*	-38%
C[N+]1(C)CCN(CC(O)(c2ccccc2)C2CCCCC2)CC1 (stereo not drawn)	·	-29	·	·	·	·
NC(=O)COc1cc2oc(=O)c3c(c2cc1Cl)CCCC3	8.2µM*	-2	0%	39	i	-7%
OCC1O[C@H](O[C@H]2C(O)C(O)C(O)O[C@@H]2CO)C(O)C(O)C1O (stereo partly drawn)	·	·	-4%	·	·	0%
COc1cccc(CNC(=O)C2CCCN(S(=O)(=O)c3cn(C)cn3)C2)c1 (stereo not drawn)	·	3	·	·	·	·
CCOc1ccc(N(CC)S(=O)(=O)c2cc(Br)cc3c2N(C(C)=O)C(C)C3)cc1 (stereo not drawn)	i	-5	·	·	?	·
COc1ccc(-c2cc(NC=O)c3ncc(-c4cc(OC)c(OC)c(OC)c4)n3c2)cc1	0.046µM*	-7	·	8	?	·
CCN(c1ccccc1)S(=O)(=O)c1nnc(NC(=O)COc2cccc(C)c2)s1	·	-14	·	·	·	·
Cc1nc(-c2ccc(S(=O)(=O)N(Cc3ccccc3)C(C)C)cc2)co1	i	6	·	·	i	·
O=C(NCC(O)CO)c1c(I)c(C(=O)NCC(O)CO)c(I)c(N(CCO)C(=O)CO)c1I (stereo not drawn)	·	8	·	·	·	·
CCCCNc1c(-c2ccc(OC)c(SC3CCCCC3)c2)nc2ccc(C)cn12	?	27	7.3µM*	0	?	105%
O=C(Nc1ccc(OC(=O)c2ccccc2)c(-c2nc3ccccc3s2)c1)c1ccccc1	i	1	21µM*	-26	i	?
O=C(Nc1ccccc1)C1=C[C@@H](C2CCCCC2)C[C@@H](OCc2ccc(CO)cc2)O1	i	-11	16µM*	-5	?	?
O=C(c1cccc(Cl)c1)N1c2ncnn2C2(CCCCC2)[C@@H]2CCCC[C@@H]21	i	-3	·	·	i	·
O=[N+]([O-])c1cc2c(cc1/C=N/n1c(-c3ccccc3)n[nH]c1=S)OCO2	i	-5	4%	?	i	-6%
COC(=O)c1ccccc1NC(=O)C1CC(=O)N(c2ccc(C)c(C)c2)C1 (stereo not drawn)	21µM*	0	?	-10	i	87%
COc1ccc(CNC(=O)c2ccc3c(c2)nc2n3CCCCC2)c(OC)c1	i	-3	·	·	?	·
COc1ccc(-c2cc(C(=O)N3CCCCCC3)c3ccccc3n2)cc1OC	i	2	·	11	i	·
COc1ccccc1CNC(=O)COC(=O)CCN1C(=O)C2CC=CCC2C1=O (stereo not drawn)	i	-3	·	-22	i	·
SMILES	KB-V1 cytotox	D3 ag	MCF10A rerep	DRD3 antagonist	KB-3-1 tox	SW480 rereplic
Cc1ccc(S(=O)(=O)N2CCCCC2)cc1NC(=O)Cn1ncc(Cl)c(Cl)c1=O	i	-20	?	-64*	?	?
COc1ccc(N2CCN(C(=O)c3oc4ccccc4c3NC(=O)Cc3cccc(OC)c3)CC2)cc1	?	0	5%	7	i	-25%
CCOC(=O)Cc1ccc(NC(=O)NCc2ccc3c(c2)CCN3C(=O)CC)cc1	i	-14	·	·	i	·
CCC1Nc2ncnc(N3CCc4ccccc4C3)c2N(Cc2ccc(Br)cc2)C1=O (stereo not drawn)	?	-23	·	-84*	?	·
Cc1ccccc1N=Cc1cccc(O)c1O	?	9	?	?	i	6.5µM*
COc1cccc(NC(=O)CSc2nnc(Cc3cccs3)n2-c2ccc(C)cc2)c1	8.2µM*	17	8%	80	i	2%
CN(c1cccc(Cl)c1)S(=O)(=O)c1cccc(C(=O)NC2=NCCS2)c1	21µM*	-5	?	0	23µM*	?
NC(=S)N/N=C/c1ccccc1OCc1cccc(Cl)c1	i	-18	?	?	18µM*	?
O=C(Nc1ccc(Cl)cc1)N(CCCN1CCOCC1)Cc1cccs1	i	-11	5%	-10	i	0%
CSCCC(NS(=O)(=O)c1ccc(Cl)cc1)C(=O)N1CCN(c2ccccc2)CC1 (stereo not drawn)	15µM*	-2	-2%	0	i	3%
COc1ccc(N2CCN(S(=O)(=O)c3c(C)nc4sc(C)cn4c3=O)CC2)cc1	i	1	·	·	i	·
CCCCCCSc1ccc([C@H]2N[C@@](Cc3ccccc3)(C(=O)OC)[C@H]3C(=O)N(C)C(=O)[C@@H]23)cc1	16µM*	-6	5%	-51*	?	-9%[9.22 µM]
CC1(C)CC(N2CCCC2)=CC(=[N+]2CCCC2)C1	i	1	-2%	-2	18µM*	0%
O=C(CN1CCOCC1)Nc1ccc(Oc2ccccc2)cc1	i	0	?	-21	i	-4%
COc1ccc(C(=O)NC2CCCc3ccccc32)cc1[N+](=O)[O-] (stereo not drawn)	5.8µM*	-1	?	19	?	?
COc1ccc(CN2CCN(C(=O)c3ccc(S(=O)(=O)N4CCCCCC4)cc3)CC2)cc1	2.3µM*	-7	?	-3	8.2µM*	15%
COc1ccccc1C(=O)Nc1ccc2c(c1)CCCN2C(=O)c1cccs1	i	-13	?	-17	?	-11%
COc1ccc(NC(=O)CSc2nnnn2C2CC2)cc1S(=O)(=O)N1CCOCC1	i	5	3%	9	i	11%
CCCC[n+]1c2ccccc2cc2ccccc21	i	2	3%	-94*	16µM*	?
